Measured values from the supplement of paper PMC10981050.
Where “and” joins values, the source holds several entries; their conditions need not be identical. Equal entries are not always repeated. Structures can show the parent of a compound that is named as a salt.

How the values were obtained:
Experiment in all cases: cell viability relative to vehicle control; higher = less cytotoxic
Conditions in all cases: 10 µM
K562 = system: K562
Outline: (§1)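 Screening covered the Selleck bioactive, kinase and epigenetic probe libraries, less identity-inconsistent compounds, on CRISPR-edited mutant clones and isogenic wild-type clones of four leukaemia lines. Cells, at 2000 per well in 50 µL medium, received a single 10 µM acoustically dispensed dose. After 48 h the supernatant was removed and CellTiter-Glo luminescence was read. Viability was analysed in Genedata Screener as percent of the on-plate vehicle control.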

MARIMO = system: MARIMO
Outline: as §1

MOLM14 = system: MOLM14
Outline: as §1

OCI-AML2 = system: OCI-AML2
Outline: as §1

Row | SMILES | cell viability (K562; SRSF2 genotype: SRSF2 P95H/wt) | cell viability (K562; SRSF2 genotype: SRSF2 wt/wt) [%] | cell viability (MARIMO; SRSF2 genotype: SRSF2 P95H/wt) [%] | cell viability (MARIMO; SRSF2 genotype: SRSF2 wt/wt) [%] | cell viability (MOLM14; SRSF2 genotype: SRSF2 P95H/wt) [%] | cell viability (MOLM14; SRSF2 genotype: SRSF2 wt/wt) [%] | cell viability (OCI-AML2; SRSF2 genotype: P95H/wt) [%] | cell viability (OCI-AML2; SRSF2 genotype: wt/wt) [%]
1 | COc1ccccc1N1CCN(CCCNc2cc(=O)n(C)c(=O)n2C)CC1 [Urapidil hydrochloride] | 102% and 95.6% | 96.9 | 97.8 | 102 | 99.6 | 98 | 96.8 | 95.2
2 | c1ccc(-c2[nH]ncc2-c2ccnc3ccccc23)nc1 | 105% and 109% | 105 | 107 | 106 | 109 | 104 | 112 | 105
3 | CS(=O)(=O)c1ccc(-c2nnc(/C=C/c3nnc(-c4ccc(C#N)cc4)o3)n2-c2ccccc2Cl)nc1 | 105% and 94.2% | 101 | 104 | 108 | 106 | 103 | 99 | 110
4 | Cc1nc2n(c(=O)c1CCN1CCC(c3noc4cc(F)ccc34)CC1)CCCC2O (configuration not stated) [Paliperidone] | 84.4% and 93.4% | 80.7 | 90.2 | 93.2 | 83.5 | 91.8 | 89 | 91.2
5 | COc1ccc2cc3[n+](cc2c1OC)CCc1cc2c(cc1-3)OCO2 [Berberine] | 65.6% and 74.1% | 72.6 | 67.3 | 62.1 | 75.4 | 81.8 | 52 | 53.8
6 | NC(=O)c1cc(F)cc2c1C(=O)N(C1CCN(C3CCC(F)(F)CC3)CC1)C2 | 97.3% and 103% | 95.7 | 96.4 | 106 | 82.6 | 97.3 | 87.5 | 96.1
7 | Cn1cc(C(=O)[C@@H]2CCc3[nH]cnc3C2)c2ccccc21 [Ramosetron Hydrochloride] | 92.3% and 92.8% | 81.9 | 91.2 | 94.8 | 96.2 | 94.1 | 92.2 | 89.9
8 | C[C@H](NCc1ccc(OCc2cccc(F)c2)cc1)C(N)=O [Safinamide] | 101% and 109% | 107 | 103 | 105 | 98.7 | 106 | 104 | 106
9 | OC[C@H]1O[C@@H](c2ccc(F)c(Cc3cc4ccccc4s3)c2)[C@H](O)[C@@H](O)[C@@H]1O [Ipragliflozin (ASP1941)] | 96.6% and 98.5% | 102 | 95.6 | 95.8 | 101 | 99.4 | 99.1 | 95.1
